# Source: PubChem BioAssay (NCATS)
# Records with an inconclusive call do not appear. A number with no mark means an inactive call. Activity calls are given as the source filed them. Calls come from the whole dose curve.
# Assay: Primary qHTS for inhibitors of MERS-S pseudo-typed particle cell entry (AID 1479149); note: nearly all actives have a fitted effect of over 60% in size
# Settings: MERS-S pseudotyped particle entry, luciferase; series mostly up to 57.1 µM; activity change, negative = inhibition: at the top concentration
# % is set by controls: 0 for no effect and ±100 for the full control effect.
SMILES,outcome,"activity change, negative = inhibition"
O=C(O)c1ccccc1Nc1cccc(C(F)(F)F)c1,inactive,
O=C(O)/C=C\C(=O)O,inactive,
O=C(c1ccccc1)c1ccccc1,inactive,
CC(=O)Nc1ccccc1,inactive,
Cc1nnc(SCC2=C(C(=O)O)N3C(=O)[C@@H](NC(=O)Cn4cnnn4)[C@H]3SC2)s1,inactive,
CC(=O)Oc1cccc(O)c1,,-22.5%
CC(=O)OCC(=O)[C@@]1(OC(C)=O)[C@@H](C)C[C@H]2[C@@H]3C[C@H](F)C4=CC(=O)C=C[C@]4(C)[C@@]3(F)[C@@H](O)C[C@@]21C,inactive,
NS(=O)(=O)c1cc(-c2nn[nH]n2)c(NCc2cccs2)cc1Cl,inactive,
CC(C)OC(=O)OCOP(=O)(CO[C@H](C)Cn1cnc2c(N)ncnc21)OCOC(=O)OC(C)C,,-88.2%
CN[C@@H]1[C@H](O)[C@H](NC)[C@H]2O[C@@]3(O)C(=O)C[C@@H](C)O[C@H]3O[C@@H]2[C@H]1O,inactive,
CCCCC(=O)OCC(=O)[C@H]1[C@H](C)C[C@H]2[C@@H]3C[C@H](F)C4=CC(=O)C=C[C@]4(C)[C@@]3(F)[C@@H](O)C[C@@]21C,inactive,
O=c1[nH]cnc2[nH]ncc12,,3.94% [at 114 µM]
CN(C)CCc1c[nH]c2ccc(Cn3cncn3)cc12,inactive,
CC(=O)NCc1c(I)c(NC(C)=O)c(I)c(C(=O)O)c1I,,-9.33%
CCCCCCCCCCCCCCCCCCO,inactive,
c1ccc2sc(SSc3nc4ccccc4s3)nc2c1,inactive [at 26.4 µM],
Cc1c(Nc2ncccc2C(=O)O)cccc1C(F)(F)F,inactive,
NC(=O)c1ncn([C@@H]2O[C@H](CO)[C@@H](O)[C@H]2O)c1O,inactive,
COCCCN1CCC(NC(=O)c2cc(Cl)c(N)c3c2OCC3)CC1,inactive,

SMILES,outcome,"activity change, negative = inhibition"
O=C(O)[C@H](O)c1ccccc1,,-16.1%
CS(=O)(=O)c1ccc([C@@H](O)[C@@H](CO)NC(=O)C(Cl)Cl)cc1,inactive,
Nc1ccc(S(=O)(=O)Nc2ccnn2-c2ccccc2)cc1,inactive [at 26.4 µM],
Nc1nc(=O)n([C@@H]2CS[C@H](CO)O2)cc1F,inactive,
NS(=O)(=O)c1cc(C(=O)NN2C[C@H]3[C@H]4CCC(C4)[C@H]3C2)ccc1Cl,inactive,
CO[C@@]1(NC(=O)CSC[C@@H](N)C(=O)O)C(=O)N2C(C(=O)O)=C(CSc3nnnn3C)CS[C@@H]21,inactive,
CC(C)(O/N=C(\C(=O)N[C@@H]1C(=O)N2C(C(=O)[O-])=C(C[n+]3ccccc3)CS[C@H]12)c1csc(N)n1)C(=O)O,inactive [at 26.4 µM],
C[N+](C)(CCOc1ccccc1)Cc1cccs1,inactive,
COCCCOc1ccnc(CS(=O)c2nc3ccccc3[nH]2)c1C (stereo unspecified),inactive,
Cc1cccn2c(=O)c(-c3nnn[nH]3)cnc12,inactive [at 26.4 µM],
COC(=O)[C@@H]1[C@H]2C[C@H]3c4[nH]c5ccccc5c4CCN3C[C@@H]2CC[C@@H]1O,inactive,
Cc1noc(NS(=O)(=O)c2ccc(N)cc2)c1C,inactive,
CN/C(=C\[N+](=O)[O-])NCCSCc1csc(CN(C)C)n1,inactive,
CC(C)(Oc1ccc(Cl)cc1)C(=O)OCCCOC(=O)C(C)(C)Oc1ccc(Cl)cc1,,4.77%
Cc1cc(O)c2c(O)c3c(O)cccc3cc2c1,inactive,
O=C1[C@@H]2[C@H]3CC[C@H](C3)[C@@H]2C(=O)N1CCCCN1CCN(c2ncccn2)CC1,,-15.3%
Cc1ccccc1OCC(O)CO (stereo unspecified),inactive,
Cc1cc2cc3c(C)cc(=O)oc3c(C)c2o1,inactive,
Nc1nc2[nH]cc(CCc3ccc(C(=O)N[C@@H](CCC(=O)O)C(=O)O)cc3)c2c(=O)[nH]1,inactive,

# Assay: Primary qHTS for Vero E6 cytotoxicity: counterscreen for inhibitors of SARS-S pseudo-typed particle cell entry (AID 1479150)
# Settings: cell viability; series mostly up to 57.1 µM; activity change, negative = cytotoxicity: at the top concentration
SMILES,"activity change, negative = cytotoxicity",outcome
O=C(O)c1ccccc1Nc1cccc(C(F)(F)F)c1,1.26%,
O=C(O)/C=C\C(=O)O,,inactive
O=C(c1ccccc1)c1ccccc1,,inactive
CC(=O)Nc1ccccc1,,inactive
Cc1nnc(SCC2=C(C(=O)O)N3C(=O)[C@@H](NC(=O)Cn4cnnn4)[C@H]3SC2)s1,-5.35%,
CC(=O)Oc1cccc(O)c1,,inactive
CC(=O)OCC(=O)[C@@]1(OC(C)=O)[C@@H](C)C[C@H]2[C@@H]3C[C@H](F)C4=CC(=O)C=C[C@]4(C)[C@@]3(F)[C@@H](O)C[C@@]21C,,inactive
NS(=O)(=O)c1cc(-c2nn[nH]n2)c(NCc2cccs2)cc1Cl,-7.12%,
CC(C)OC(=O)OCOP(=O)(CO[C@H](C)Cn1cnc2c(N)ncnc21)OCOC(=O)OC(C)C,,inactive
CN[C@@H]1[C@H](O)[C@H](NC)[C@H]2O[C@@]3(O)C(=O)C[C@@H](C)O[C@H]3O[C@@H]2[C@H]1O,,inactive
CCCCC(=O)OCC(=O)[C@H]1[C@H](C)C[C@H]2[C@@H]3C[C@H](F)C4=CC(=O)C=C[C@]4(C)[C@@]3(F)[C@@H](O)C[C@@]21C,,inactive
O=c1[nH]cnc2[nH]ncc12,2.78% [at 114 µM],
CN(C)CCc1c[nH]c2ccc(Cn3cncn3)cc12,,inactive
CC(=O)NCc1c(I)c(NC(C)=O)c(I)c(C(=O)O)c1I,3.59%,
CCCCCCCCCCCCCCCCCCO,1.13%,
c1ccc2sc(SSc3nc4ccccc4s3)nc2c1,3.88% [at 26.4 µM],
Cc1c(Nc2ncccc2C(=O)O)cccc1C(F)(F)F,,inactive
NC(=O)c1ncn([C@@H]2O[C@H](CO)[C@@H](O)[C@H]2O)c1O,,inactive
COCCCN1CCC(NC(=O)c2cc(Cl)c(N)c3c2OCC3)CC1,0.837%,

SMILES,"activity change, negative = cytotoxicity",outcome
O=C(O)[C@H](O)c1ccccc1,,inactive
CS(=O)(=O)c1ccc([C@@H](O)[C@@H](CO)NC(=O)C(Cl)Cl)cc1,,inactive
Nc1ccc(S(=O)(=O)Nc2ccnn2-c2ccccc2)cc1,,inactive [at 26.4 µM]
Nc1nc(=O)n([C@@H]2CS[C@H](CO)O2)cc1F,,inactive
NS(=O)(=O)c1cc(C(=O)NN2C[C@H]3[C@H]4CCC(C4)[C@H]3C2)ccc1Cl,,inactive
CO[C@@]1(NC(=O)CSC[C@@H](N)C(=O)O)C(=O)N2C(C(=O)O)=C(CSc3nnnn3C)CS[C@@H]21,2.49%,
CC(C)(O/N=C(\C(=O)N[C@@H]1C(=O)N2C(C(=O)[O-])=C(C[n+]3ccccc3)CS[C@H]12)c1csc(N)n1)C(=O)O,1.03% [at 26.4 µM],
C[N+](C)(CCOc1ccccc1)Cc1cccs1,,inactive
COCCCOc1ccnc(CS(=O)c2nc3ccccc3[nH]2)c1C (stereo unspecified),1.12%,
Cc1cccn2c(=O)c(-c3nnn[nH]3)cnc12,-10.1% [at 26.4 µM],
COC(=O)[C@@H]1[C@H]2C[C@H]3c4[nH]c5ccccc5c4CCN3C[C@@H]2CC[C@@H]1O,,inactive
Cc1noc(NS(=O)(=O)c2ccc(N)cc2)c1C,-6.11%,
CN/C(=C\[N+](=O)[O-])NCCSCc1csc(CN(C)C)n1,,inactive
CC(C)(Oc1ccc(Cl)cc1)C(=O)OCCCOC(=O)C(C)(C)Oc1ccc(Cl)cc1,,inactive
Cc1cc(O)c2c(O)c3c(O)cccc3cc2c1,,inactive
O=C1[C@@H]2[C@H]3CC[C@H](C3)[C@@H]2C(=O)N1CCCCN1CCN(c2ncccn2)CC1,,inactive
Cc1ccccc1OCC(O)CO (stereo unspecified),,inactive
Cc1cc2cc3c(C)cc(=O)oc3c(C)c2o1,,inactive
Nc1nc2[nH]cc(CCc3ccc(C(=O)N[C@@H](CCC(=O)O)C(=O)O)cc3)c2c(=O)[nH]1,-11.3%,
